{"source": "PubChem BioAssay (EPA / NIEHS)", "key": {"[1]": {"read-out": "Urokinase-type plasminogen activator receptor (uPAR), PLAUR (gene 5329)", "experiment": "BSK_4H_uPAR: BioMAP Diversity Plus: 4H Assay for Urokinase-type plasminogen activator receptor (uPAR) Biomarker Activity (AID 2283030)", "conditions": "primary human endothelial cells (HUVEC); actives raise or lower the signal", "summary_of_the_method": "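Primary human umbilical vein endothelial cells were exposed to chemical for 24 h before cell-surface uPAR was quantified by ELISA. Activity was fitted bidirectionally against the DMSO negative control baseline.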"}, "[2]": {"read-out": "Vascular endothelial growth factor receptor 2 (Homo sapiens) (UniProt P35968)", "experiment": "BSK_4H_VEGFRII: BioMAP Diversity Plus: 4H Assay for Vascular endothelial growth factor receptor 2 (VEGFR2) Biomarker Activity (AID 2283031)", "conditions": "primary human endothelial cells (HUVEC); actives raise or lower the signal", "summary_of_the_method": "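Primary human umbilical vein endothelial cells in the BioMAP 4H system were dosed with test chemical, and 24 h later VEGFRII was measured by ELISA. Activity was fitted bidirectionally against DMSO as negative control and baseline.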"}, "[3]": {"read-out": "Human Leukocyte Antigen - DR isotype (HLADR), HLA-DRA (gene 3122)", "experiment": "BSK_BE3C_HLADR: BioMAP Diversity Plus: BE3C Assay for Human Leukocyte Antigen - DR isotype (HLADR) Biomarker Activity (AID 2283032)", "conditions": "primary human bronchial epithelial cells; actives raise or lower the signal", "summary_of_the_method": "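Human primary bronchial epithelial cells in the BE3C system were exposed to chemicals for 24 h, after which HLA-DR levels were quantified by ELISA. Activity was fitted bidirectionally, gain or loss of signal, against DMSO as negative control and baseline.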"}, "[4]": {"read-out": "Vascular cell adhesion molecule 1 (VCAM1), VCAM1 (gene 7412)", "experiment": "BSK_4H_VCAM1: BioMAP Diversity Plus: 4H Assay for Vascular cell adhesion molecule 1 (VCAM1) Biomarker Activity (AID 2283033)", "conditions": "primary human endothelial cells (HUVEC); actives raise or lower the signal", "summary_of_the_method": "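Primary human umbilical vein endothelial cells were exposed to chemicals for 24 h, after which VCAM-1 was quantified by ELISA. Responses were fitted bidirectionally against DMSO as negative control and activity baseline.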"}, "[5]": {"read-out": "Interferon-gamma inducible Protein 10 (IP10), CXCL10 (gene 3627)", "experiment": "BSK_BE3C_IP10: BioMAP Diversity Plus: BE3C Assay for Interferon-gamma inducible Protein 10 (IP10) Biomarker Activity (AID 2283034)", "conditions": "primary human bronchial epithelial cells; actives raise or lower the signal", "summary_of_the_method": "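Human primary bronchial epithelial cells were exposed to chemicals for 24 hours, after which IP-10 levels were measured by ELISA. Data were fitted bidirectionally against DMSO, which served as the negative control and activity baseline.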"}, "[6]": {"read-out": "Monokine induced gamma interferon (MIG), CXCL9 (gene 4283)", "experiment": "BSK_BE3C_MIG: BioMAP Diversity Plus: BE3C Assay for Monokine induced gamma interferon (MIG) Biomarker Activity (AID 2283035)", "conditions": "primary human bronchial epithelial cells; actives raise or lower the signal", "summary_of_the_method": "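ELISA read-out of MIG in human lung bronchial epithelial primary cultures, 24 h post-dosing. Bidirectional curve fit vs DMSO baseline.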"}, "[7]": {"read-out": "Plasminogen activator inhibitor-1 (PAI1), SERPINE1 (gene 5054)", "experiment": "BSK_BE3C_PAI1: BioMAP Diversity Plus: BE3C Assay for Plasminogen activator inhibitor-1 (PAI1) Biomarker Activity (AID 2283037)", "conditions": "primary human bronchial epithelial cells; actives raise or lower the signal", "summary_of_the_method": "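Human primary bronchial epithelial cells were exposed to chemical for 24 h, then PAI-1 was quantified by ELISA. Activity was fitted bidirectionally relative to the DMSO negative control baseline.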"}, "[8]": {"read-out": "urokinase plasminogen activator (uPA), PLAU (gene 5328)", "experiment": "BSK_BE3C_uPA: BioMAP Diversity Plus: BE3C Assay for urokinase plasminogen activator (uPA) Biomarker Activity (AID 2283038);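 for outcome: uPA read one day after compound addition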", "conditions": "primary human bronchial epithelial cells; actives raise or lower the signal", "summary_of_the_method": "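Human primary bronchial epithelial cells were exposed to chemical for 24 h, then uPA levels were measured by ELISA. Responses were fitted bidirectionally against DMSO as negative control and baseline. Parallel SRB staining of total protein gauged overt cytotoxicity.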"}, "[9]": {"read-out": "Urokinase-type plasminogen activator receptor (uPAR), PLAUR (gene 5329)", "experiment": "BSK_BE3C_uPAR: BioMAP Diversity Plus: BE3C Assay for Urokinase-type plasminogen activator receptor (uPAR) Biomarker Activity (AID 2283039);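 for outcome: cells exposed to compound for one day before measurement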", "conditions": "primary human bronchial epithelial cells; actives raise or lower the signal", "summary_of_the_method": "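Primary human bronchial epithelial cells were dosed with chemical and harvested 24 h later; uPAR was quantified by ELISA. Activity was fitted bidirectionally against DMSO as negative control and baseline.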"}, "[10]": {"read-out": "Interleukin-6 (IL6), IL6 (gene 3569)", "experiment": "BSK_CASM3C_IL6: BioMAP Diversity Plus: CASM3C Assay for Interleukin-6 (IL6) Biomarker Activity for (AID 2283040)", "conditions": "primary human coronary artery smooth muscle cells; actives raise or lower the signal"}, "[11]": {"read-out": "Tissue plasminogen activator (tPA), PLAT (gene 5327)", "experiment": "BSK_BE3C_tPA: BioMAP Diversity Plus: BE3C Assay for Tissue plasminogen activator (tPA) Biomarker Activity (AID 2283041);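 for outcome: tPA level quantified by ELISA one day after compound addition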", "conditions": "primary human bronchial epithelial cells; actives raise or lower the signal", "summary_of_the_method": "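Human primary bronchial epithelial cells were dosed with chemical and tPA biomarker levels measured by ELISA 24 hours later. Activity was fitted bidirectionally against DMSO as negative control and baseline.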"}, "[12]": {"read-out": "Interleukin-8 (IL8), CXCL8 (gene 3576)", "experiment": "BSK_CASM3C_IL8: BioMAP Diversity Plus: CASM3C Assay for Interleukin-8 (IL8) Biomarker Activity (AID 2283042)", "conditions": "primary human coronary artery smooth muscle cells; actives raise or lower the signal"}, "[13]": {"read-out": "Human Leukocyte Antigen - DR isotype (HLADR), HLA-DRA (gene 3122)", "experiment": "BSK_CASM3C_HLADR: BioMAP Diversity Plus: CASM3C Assay for Human Leukocyte Antigen - DR isotype (HLADR) Biomarker Activity (AID 2283043)", "conditions": "primary human coronary artery smooth muscle cells; actives raise or lower the signal"}, "[14]": {"read-out": "Macrophage colony-stimulating factor (MCSF), CSF1 (gene 1435)", "experiment": "BSK_CASM3C_MCSF: BioMAP Diversity Plus: CASM3C Assay for Macrophage colony-stimulating factor (MCSF) Biomarker Activity (AID 2283044);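 note: M-CSF protein amount quantified by ELISA after 24 h exposure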", "conditions": "primary human coronary artery smooth muscle cells; actives raise or lower the signal"}, "[15]": {"read-out": "Low-density lipoprotein receptor (LDLR), LDLR (gene 3949)", "experiment": "BSK_CASM3C_LDLR: BioMAP Diversity Plus: CASM3C Assay for Low-density lipoprotein receptor (LDLR) Biomarker Activity (AID 2283045)", "conditions": "primary human coronary artery smooth muscle cells; actives raise or lower the signal"}, "[16]": {"read-out": "Monocyte Chemoattractant Protein-1 (MCP1), CCL2 (gene 6347)", "experiment": "BSK_CASM3C_MCP1: BioMAP Diversity Plus: CASM3C Assay for Monocyte Chemoattractant Protein-1 (MCP1) Biomarker Activity (AID 2283046)", "conditions": "primary human coronary artery smooth muscle cells; actives raise or lower the signal"}, "[17]": {"experiment": "BSK_CASM3C_Proliferation: Cell Proliferation Assessment in the BioMAP Diversity Plus: CASM3C Assay (AID 2283047);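 note: sulforhodamine B total protein stain as relative cell number at 560 nm; sub-confluent cells exposed 48 h before staining; fitted both ways against DMSO so gain or loss of cell number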", "conditions": "primary human coronary artery smooth muscle cells"}, "[18]": {"read-out": "Monokine induced gamma interferon (MIG), CXCL9 (gene 4283)", "experiment": "BSK_CASM3C_MIG: BioMAP Diversity Plus: CASM3C Assay for Monokine induced gamma interferon (MIG) Biomarker Activity (AID 2283048)", "conditions": "primary human coronary artery smooth muscle cells; actives raise or lower the signal"}, "[19]": {"read-out": "serum amyloid A (SAA), SAA1 (gene 6288)", "experiment": "BSK_CASM3C_SAA: BioMAP Diversity Plus: CASM3C Assay for serum amyloid A (SAA) Biomarker Activity (AID 2283049)", "conditions": "primary human coronary artery smooth muscle cells; actives raise or lower the signal"}, "[20]": {"read-out": "Transforming growth factor beta 1 (TGFb1), TGFB1 (gene 7040)", "experiment": "BSK_BE3C_TGFb1: BioMAP Diversity Plus: BE3C Assay for Transforming growth factor beta 1 (TGFb1) Biomarker Activity (AID 2283036)", "conditions": "primary human bronchial epithelial cells; actives raise or lower the signal", "summary_of_the_method": "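Human primary bronchial epithelial cells (BE3C system) were dosed with chemical and TGF-b1 levels measured by ELISA at 24 h. Activity was fitted bidirectionally relative to DMSO negative control as baseline.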"}}, "note": "Where “and” joins values, the source holds several entries; their conditions need not be identical. Identical values can stand only once. Some compounds were tested as several samples or in several runs, with calls that do not always agree. Calls of active or inactive are those of the source. Rule for the calls: active = hit-call score of the fitted dose curve at least 0.9, where 1 is the maximum; inactive = score below 0.9."}
{"molecule": "O=C(O)C(F)(F)C(F)(F)C(F)(F)C(F)(F)C(F)(F)C(F)(F)C(F)(F)C(F)(F)Cl", "values": [{"measurement": "outcome", "setting": "[1]", "value": "inactive"}, {"measurement": "outcome", "setting": "[2]", "value": "inactive"}, {"measurement": "AC50", "setting": "[3]", "value": "18.2 µM (active) and 17.6 µM (active)"}, {"measurement": "AC50", "setting": "[4]", "value": "56.8 µM (active)"}, {"measurement": "outcome", "setting": "[4]", "value": "inactive"}, {"measurement": "AC50", "setting": "[5]", "value": "18.3 µM (active) and 17.9 µM (active)"}, {"measurement": "AC50", "setting": "[6]", "value": "46.6 µM (active) and 46.5 µM (active)"}, {"measurement": "AC50", "setting": "[7]", "value": "18 µM (active) and 12.2 µM (active)"}, {"measurement": "AC50", "setting": "[8]", "value": "45.7 µM (active) and 45.8 µM (active)"}, {"measurement": "AC50", "setting": "[9]", "value": "48.6 µM (active) and 44.4 µM (active)"}, {"measurement": "outcome", "setting": "[10]", "value": "inactive"}, {"measurement": "AC50", "setting": "[11]", "value": "30 µM (active) and 20.4 µM (active)"}, {"measurement": "outcome", "setting": "[12]", "value": "inactive"}, {"measurement": "outcome", "setting": "[13]", "value": "inactive"}, {"measurement": "outcome", "setting": "[14]", "value": "inactive"}, {"measurement": "outcome", "setting": "[15]", "value": "inactive"}, {"measurement": "outcome", "setting": "[16]", "value": "inactive"}, {"measurement": "outcome", "setting": "[17]", "value": "inactive"}, {"measurement": "outcome", "setting": "[18]", "value": "inactive"}, {"measurement": "outcome", "setting": "[19]", "value": "inactive"}]}
{"molecule": "CC(C)(C)C(=O)CC(=O)C(F)(F)C(F)(F)C(F)(F)F", "values": [{"measurement": "outcome", "setting": "[1]", "value": "inactive"}, {"measurement": "outcome", "setting": "[2]", "value": "inactive"}, {"measurement": "outcome", "setting": "[3]", "value": "inactive"}, {"measurement": "outcome", "setting": "[4]", "value": "inactive"}, {"measurement": "outcome", "setting": "[5]", "value": "inactive"}, {"measurement": "outcome", "setting": "[6]", "value": "inactive"}, {"measurement": "outcome", "setting": "[7]", "value": "inactive"}, {"measurement": "outcome", "setting": "[8]", "value": "inactive"}, {"measurement": "outcome", "setting": "[9]", "value": "inactive"}, {"measurement": "outcome", "setting": "[10]", "value": "inactive"}, {"measurement": "outcome", "setting": "[11]", "value": "inactive"}, {"measurement": "outcome", "setting": "[12]", "value": "inactive"}, {"measurement": "outcome", "setting": "[13]", "value": "inactive"}, {"measurement": "outcome", "setting": "[14]", "value": "inactive"}, {"measurement": "outcome", "setting": "[15]", "value": "inactive"}, {"measurement": "outcome", "setting": "[16]", "value": "inactive"}, {"measurement": "outcome", "setting": "[17]", "value": "inactive"}, {"measurement": "outcome", "setting": "[18]", "value": "inactive"}, {"measurement": "outcome", "setting": "[19]", "value": "inactive"}]}
{"molecule": "CCCCCCCCCCCCCCCC[N+](C)(C)Cc1ccccc1", "values": [{"measurement": "AC50", "setting": "[1]", "value": "5.78 µM (active)"}, {"measurement": "AC50", "setting": "[2]", "value": "38.8 µM (active)"}, {"measurement": "AC50", "setting": "[3]", "value": "2.19 µM (active)"}, {"measurement": "AC50", "setting": "[4]", "value": "1.78 µM (active)"}, {"measurement": "AC50", "setting": "[5]", "value": "2.47 µM (active)"}, {"measurement": "AC50", "setting": "[6]", "value": "10 µM (active)"}, {"measurement": "AC50", "setting": "[20]", "value": "20 µM (active)"}, {"measurement": "AC50", "setting": "[7]", "value": "20 µM (active)"}, {"measurement": "AC50", "setting": "[8]", "value": "13.2 µM (active)"}, {"measurement": "AC50", "setting": "[9]", "value": "9.42 µM (active)"}, {"measurement": "AC50", "setting": "[10]", "value": "3.74 µM (active)"}, {"measurement": "AC50", "setting": "[11]", "value": "7.03 µM (active)"}, {"measurement": "AC50", "setting": "[12]", "value": "4.79 µM (active)"}, {"measurement": "AC50", "setting": "[13]", "value": "2.56 µM (active)"}, {"measurement": "AC50", "setting": "[14]", "value": "1.89 µM (active)"}, {"measurement": "AC50", "setting": "[15]", "value": "9.64 µM (active)"}, {"measurement": "AC50", "setting": "[16]", "value": "3.5 µM (active)"}, {"measurement": "AC50", "setting": "[17]", "value": "1.29 µM (active)"}, {"measurement": "AC50", "setting": "[18]", "value": "5.11 µM (active)"}, {"measurement": "AC50", "setting": "[19]", "value": "2.59 µM (active)"}]}
